{"source": "paper PMC8769072", "about": "“Proteome‐scale mapping of binding sites in the unstructured regions of the human proteome” (Molecular Systems Biology, 2022)", "binders": {"B1": {"name": "MDC1, Q14676 (peptide)", "chain": "PVVPTAPELQPSTSTD"}, "B2": {"name": "HNRNPM, P52272 (peptide)", "chain": "QTIERMGSGVERMGPA"}, "B3": {"name": "DCAF1, Q9Y4B6 (peptide)", "chain": "AVGASAPSAPTAHPQP"}, "B4": {"name": "KIF26B, Q2KJY2 (peptide)", "chain": "RVVDGAEMALPGLATQ"}, "B5": {"name": "TRIM47, Q96LD4 (peptide)", "chain": "PSALPSVPEPSAPAAP"}, "B6": {"name": "FOXP1, Q9H334 (peptide)", "chain": "SLPHTPTTPTAPLTPV"}, "B7": {"name": "WASH4P, A8MWX3 (peptide)", "chain": "EVLASAPPLPPSTAAP"}, "B8": {"name": "CABIN1, Q9Y6J0 (peptide)", "chain": "VTVVPTAPDPVPADSV"}, "B9": {"name": "APOL2, Q9BQE5 (peptide)", "chain": "IGRISAEGGEQVERVV"}, "B10": {"name": "RSF1, Q96T23 (peptide)", "chain": "EEDADTMRLQPIGRDK"}, "B11": {"name": "CCNH, P51946 (peptide)", "chain": "SPQFVGNLRESPLGQE"}, "B12": {"name": "PAN3, Q58A45 (peptide)", "chain": "GGLDGPRLAIPGMDGG"}, "B13": {"name": "NEO1, Q92859 (peptide)", "chain": "VVVPSAPEVQETTRML"}, "B14": {"name": "UTRN, P46939 (peptide)", "chain": "SQPSAPDFVQRGFDSF"}, "B15": {"name": "SPTAN1, Q13813 (peptide)", "chain": "SLIERGAAAGSEDAVK"}, "B16": {"name": "SH3BP2, P78314 (peptide)", "chain": "PQLPHLQRSPPDGQSF"}, "B17": {"name": "CRTC2, Q53ET0 (peptide)", "chain": "DELRMEPLGLEGLNML"}, "B18": {"name": "MFSD6, Q6ZSS7 (peptide)", "chain": "VTLPTAPNMNSEPTLQ"}, "B19": {"name": "CGN, Q9P2M7 (peptide)", "chain": "RGLVDGGEAVEARLRD"}, "B20": {"name": "AMOTL1, Q8IY63 (peptide)", "chain": "ARQEPQGQEHQVDNTV"}, "B21": {"name": "PPFIA1, Q13136 (peptide)", "chain": "DIRGLAAGSAETLPAN"}, "B22": {"name": "LENG9, Q96B70 (peptide)", "chain": "AQVLSQRLEAEGLSTL"}, "B23": {"name": "WDR37, Q9Y2I8 (peptide)", "chain": "TLNERLAAEGQAIDGA"}, "B24": {"name": "INF2, Q27J81 (peptide)", "chain": "VGAKALPTAPPPPPLP"}, "B25": {"name": "ENDOG, Q14249 (peptide)", "chain": "LFLPRTEADGKSYVKY"}, "B26": {"name": "SHKBP1, Q8TBC3 (peptide)", "chain": "EHAELAPPAPSAPSWG"}, "B27": {"name": "THAP4, Q8WY91 (peptide)", "chain": "AQQALERTPGDGLATM"}, "B28": {"name": "DSC3, Q14574 (peptide)", "chain": "DYVLTYNYEGRGSPAG"}, "B29": {"name": "HNRNPM, P52272 (peptide)", "chain": "SVERMGSGIERMGPLG"}, "B30": {"name": "MDC1, Q14676 (peptide)", "chain": "PTAPELRPSTSTDRPV"}, "B31": {"name": "BAHCC1, Q9P281 (peptide)", "chain": "HGDGEVRQPPVGIAVA"}, "B32": {"name": "EME1, Q96AY2 (peptide)", "chain": "AEASAPPAPELFSPPV"}, "B33": {"name": "STOX1, Q6ZVD7 (peptide)", "chain": "SVAKAVQASAPADERI"}, "B34": {"name": "ZNF589, Q86UQ0 (peptide)", "chain": "EVHTAPSAPLAFGSQQ"}, "B35": {"name": "E2F3, O00716 (peptide)", "chain": "LPSAPGAEQTAGSLLY"}, "B36": {"name": "TMEM131L, A2VDJ0 (peptide)", "chain": "AEPSAPSLPAGPTGVE"}, "B37": {"name": "HOXA13, P31271 (peptide)", "chain": "VPGLGGPGESRHEPLG"}, "B38": {"name": "LINC01547, P58512 (peptide)", "chain": "GTREDPAGQETTAITN"}, "B39": {"name": "GCC2, Q8IWJ2 (peptide)", "chain": "LDMHTVTREEGEGMET"}, "B40": {"name": "KLC4, Q9NSK0 (peptide)", "chain": "MSGLVLGQRDEPAGHR"}, "B41": {"name": "CNGA3, Q16281 (peptide)", "chain": "SVLQPGIAMETRGLAD"}, "B42": {"name": "TXNDC15, Q96J42 (peptide)", "chain": "RTESIRWLIPGQEQEH"}, "B43": {"name": "PRRC1, Q96M27 (peptide)", "chain": "PSAPLPFVPPPAVPSV"}, "B44": {"name": "CACNA1S, Q13698 (peptide)", "chain": "REAPEGMASSLGALNL"}, "B45": {"name": "RUNDC1, Q96C34 (peptide)", "chain": "LPPAEAVRWAPVGAVA"}, "B46": {"name": "FZD5, Q13467 (peptide)", "chain": "MARPDPSAPPSLLLLL"}, "B47": {"name": "EP300, Q09472 (peptide)", "chain": "PTPTAPLLPPQPATPL"}, "B48": {"name": "MTHFD1L, Q6UB35 (peptide)", "chain": "GGRTPAARDSIVREVI"}, "B49": {"name": "MYLK, Q15746 (peptide)", "chain": "PTAPIFLQGLSDLKVM"}, "B50": {"name": "PLCH2, O75038 (peptide)", "chain": "ATGSDPLWQRLEPAGH"}, "B51": {"name": "FOXP4, Q8IVH2 (peptide)", "chain": "MMVESASETIRSAPSG"}, "B52": {"name": "AKAP13, Q12802 (peptide)", "chain": "RQEALGAEHNSSALLP"}, "B53": {"name": "FAM83H, Q6ZRV2 (peptide)", "chain": "QYVTREPPEGSLLDVD"}, "B54": {"name": "YLPM1, P49750 (peptide)", "chain": "TAAIPSAPVLPPPPVH"}, "B55": {"name": "MAP4K4, O95819 (peptide)", "chain": "TSVVGFSADGMRPEAI"}, "B56": {"name": "BLZF1, Q9H2G9 (peptide)", "chain": "VTSSPIRGAGDGMETE"}, "B57": {"name": "CSB-PGBD3, P0DP91 (peptide)", "chain": "YLSFRSVGDGLSTSAV"}, "B58": {"name": "NAB2, Q15742 (peptide)", "chain": "GGGPDRLEPEMVRMVV"}, "B59": {"name": "ERRFI1, Q9UJM3 (peptide)", "chain": "QERLIPLGHASKSAPM"}, "B60": {"name": "DIP2A, Q14689 (peptide)", "chain": "EPWLDRVIQGSSTSSS"}, "B61": {"name": "SLC35A5, Q9BS91 (peptide)", "chain": "ERSSGDGEELERLTKP"}, "B62": {"name": "POLE, Q07864 (peptide)", "chain": "PSAPDMEDFGLVKLPH"}}, "data": [{"target": "TSG101 1-145, Q99816", "sequence (Q99816 1-145)": "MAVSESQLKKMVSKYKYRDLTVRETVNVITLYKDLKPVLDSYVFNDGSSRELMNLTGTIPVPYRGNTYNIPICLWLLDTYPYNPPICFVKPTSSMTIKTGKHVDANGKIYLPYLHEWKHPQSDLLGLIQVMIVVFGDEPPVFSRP", "values": [{"binder": "B1", "selected by phage display": "confidence 3 (active)"}, {"binder": "B3", "selected by phage display": "confidence 2 (active)"}, {"binder": "B5", "selected by phage display": "confidence 3 (active)"}, {"binder": "B6", "selected by phage display": "confidence 3 (active)"}, {"binder": "B7", "selected by phage display": "confidence 3 (active)"}, {"binder": "B8", "selected by phage display": "confidence 3 (active)"}, {"binder": "B13", "selected by phage display": "confidence 2 (active)"}, {"binder": "B14", "selected by phage display": "confidence 2 (active)"}, {"binder": "B18", "selected by phage display": "confidence 3 (active)"}, {"binder": "B24", "selected by phage display": "confidence 3 (active)"}, {"binder": "B26", "selected by phage display": "confidence 3 (active)"}, {"binder": "B30", "selected by phage display": "confidence 3 (active)"}, {"binder": "B32", "selected by phage display": "confidence 2 (active)"}, {"binder": "B33", "selected by phage display": "confidence 3 (active)"}, {"binder": "B34", "selected by phage display": "confidence 3 (active)"}, {"binder": "B35", "selected by phage display": "confidence 2 (active)"}, {"binder": "B36", "selected by phage display": "confidence 3 (active)"}, {"binder": "B43", "selected by phage display": "confidence 4 (active)"}, {"binder": "B46", "selected by phage display": "confidence 2 (active)"}, {"binder": "B47", "selected by phage display": "confidence 2 (active)"}, {"binder": "B49", "selected by phage display": "confidence 3 (active)"}, {"binder": "B54", "selected by phage display": "confidence 4 (active)"}, {"binder": "B62", "selected by phage display": "confidence 2 (active)"}]}, {"target": "TNKS 174-649, O95271", "sequence (O95271 174-649)": "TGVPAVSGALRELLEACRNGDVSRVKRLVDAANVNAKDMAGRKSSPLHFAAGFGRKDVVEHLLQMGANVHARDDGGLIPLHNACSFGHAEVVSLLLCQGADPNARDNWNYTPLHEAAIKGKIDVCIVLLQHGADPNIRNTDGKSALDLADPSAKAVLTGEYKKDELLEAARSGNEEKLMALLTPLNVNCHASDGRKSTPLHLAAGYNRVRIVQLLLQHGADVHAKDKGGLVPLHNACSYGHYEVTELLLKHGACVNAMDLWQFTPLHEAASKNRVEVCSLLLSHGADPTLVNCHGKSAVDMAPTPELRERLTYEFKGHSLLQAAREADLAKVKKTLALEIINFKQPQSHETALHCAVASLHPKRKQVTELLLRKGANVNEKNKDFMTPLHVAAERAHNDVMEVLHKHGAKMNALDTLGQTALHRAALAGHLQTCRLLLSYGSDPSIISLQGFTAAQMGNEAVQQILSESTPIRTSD", "values": [{"binder": "B2", "selected by phage display": "confidence 3 (active)"}, {"binder": "B4", "selected by phage display": "confidence 2 (active)"}, {"binder": "B9", "selected by phage display": "confidence 3 (active)"}, {"binder": "B10", "selected by phage display": "confidence 3 (active)"}, {"binder": "B11", "selected by phage display": "confidence 2 (active)"}, {"binder": "B12", "selected by phage display": "confidence 3 (active)"}, {"binder": "B15", "selected by phage display": "confidence 2 (active)"}, {"binder": "B16", "selected by phage display": "confidence 2 (active)"}, {"binder": "B17", "selected by phage display": "confidence 3 (active)"}, {"binder": "B19", "selected by phage display": "confidence 3 (active)"}, {"binder": "B20", "selected by phage display": "confidence 3 (active)"}, {"binder": "B21", "selected by phage display": "confidence 2 (active)"}, {"binder": "B22", "selected by phage display": "confidence 2 (active)"}, {"binder": "B23", "selected by phage display": "confidence 3 (active)"}, {"binder": "B25", "selected by phage display": "confidence 4 (active)"}, {"binder": "B27", "selected by phage display": "confidence 3 (active)"}, {"binder": "B28", "selected by phage display": "confidence 2 (active)"}, {"binder": "B29", "selected by phage display": "confidence 4 (active)"}, {"binder": "B31", "selected by phage display": "confidence 2 (active)"}, {"binder": "B37", "selected by phage display": "confidence 2 (active)"}, {"binder": "B38", "selected by phage display": "confidence 2 (active)"}, {"binder": "B39", "selected by phage display": "confidence 3 (active)"}, {"binder": "B40", "selected by phage display": "confidence 2 (active)"}, {"binder": "B41", "selected by phage display": "confidence 2 (active)"}, {"binder": "B42", "selected by phage display": "confidence 3 (active)"}, {"binder": "B44", "selected by phage display": "confidence 4 (active)"}, {"binder": "B45", "selected by phage display": "confidence 4 (active)"}, {"binder": "B48", "selected by phage display": "confidence 2 (active)"}, {"binder": "B50", "selected by phage display": "confidence 4 (active)"}, {"binder": "B51", "selected by phage display": "confidence 3 (active)"}, {"binder": "B52", "selected by phage display": "confidence 3 (active)"}, {"binder": "B53", "selected by phage display": "confidence 2 (active)"}, {"binder": "B55", "selected by phage display": "confidence 2 (active)"}, {"binder": "B56", "selected by phage display": "confidence 2 (active)"}, {"binder": "B57", "selected by phage display": "confidence 3 (active)"}, {"binder": "B58", "selected by phage display": "confidence 2 (active)"}, {"binder": "B59", "selected by phage display": "confidence 2 (active)"}, {"binder": "B60", "selected by phage display": "confidence 3 (active)"}, {"binder": "B61", "selected by phage display": "confidence 3 (active)"}]}]}
